# Activity calls are given as the source filed them.
# Legend:
# [1] = E. coli DRC41 culture turbidity changes, primary screen, E. coli filamentation inducer project, strain DRC41, OD650, 48 h (AID 1152);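 note: E. coli MC1000 strain DRC41 lacking acrAB efflux pump and sulA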; details: E. coli DRC41 (acrAB sulA), higher = more signal, called active from +8 up or from −8 down
# [2] = small-molecule binders of probe aLefty1, primary screen, biochemical, small-molecule microarray, 635/667 nm fluorescence (AID 1153); details: higher = more signal;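 note: score merges spot fluorescence with signal-to-noise ratio from the scanned slide images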
# [3] = PSAC antagonists in infected red cells, primary screen, cell-based, P. falciparum Indochina, OD700, 1 h (AID 1154); details: P. falciparum Indochina infected RBC osmotic lysis, higher = more signal, called active from +8 up or from −8 down
# [4] = PSAC antagonists in infected red cells, primary screen, cell-based, P. falciparum Indochina, OD700, 2 h (AID 1155);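 note: lysis reports solute entry through the parasite surface anion channel PSAC; channel blockers reduce lysis of infected cells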; details: P. falciparum Indochina infected erythrocytes, osmotic lysis OD700; higher = more signal, called active from +8 up or from −8 down
# [5] = osmotic lysis modulators in infected erythrocytes, primary screen, PSAC antagonist project, cell-based, P. falciparum Indochina, OD700, 3 h (AID 1156); details: higher = more signal, called active from +8 up or from −8 down
# [6] = PSAC antagonists in infected red cells, primary screen, cell-based, P. falciparum Indochina, OD700, 18 h (AID 1157); details: P. falciparum Indochina infected erythrocytes, osmotic lysis OD700, 18 h; higher = more signal, called active from +8 up or from −8 down
# [7] = modulators of S6 phosphorylation in cells, primary screen, cell-based, A549, cytoblot, luminescence, serum-stimulated (AID 1158); details: A549 phospho-S6 cytoblot, 5 h, higher = more signal;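 note: serum-stimulated A549 lung adenocarcinoma cells; signal is phosphorylated S6 detected by cytoblot immunostaining with HRP secondary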
# [8] = target: NADPH oxidase 2 (Homo sapiens) (UniProt P04839); test: NOX2-dependent H2O2 signal modulators, primary screen, NOX inhibitor project, cell-based, HEK293-NOX2, PMA-stimulated, Amplex Red fluorescence (AID 1159); details: 45 min, higher = more signal, called active from +8 up or from −8 down; note: test concentration not given here
# Chain of NADPH oxidase 2 (Homo sapiens) (P04839 whole entry, looked up): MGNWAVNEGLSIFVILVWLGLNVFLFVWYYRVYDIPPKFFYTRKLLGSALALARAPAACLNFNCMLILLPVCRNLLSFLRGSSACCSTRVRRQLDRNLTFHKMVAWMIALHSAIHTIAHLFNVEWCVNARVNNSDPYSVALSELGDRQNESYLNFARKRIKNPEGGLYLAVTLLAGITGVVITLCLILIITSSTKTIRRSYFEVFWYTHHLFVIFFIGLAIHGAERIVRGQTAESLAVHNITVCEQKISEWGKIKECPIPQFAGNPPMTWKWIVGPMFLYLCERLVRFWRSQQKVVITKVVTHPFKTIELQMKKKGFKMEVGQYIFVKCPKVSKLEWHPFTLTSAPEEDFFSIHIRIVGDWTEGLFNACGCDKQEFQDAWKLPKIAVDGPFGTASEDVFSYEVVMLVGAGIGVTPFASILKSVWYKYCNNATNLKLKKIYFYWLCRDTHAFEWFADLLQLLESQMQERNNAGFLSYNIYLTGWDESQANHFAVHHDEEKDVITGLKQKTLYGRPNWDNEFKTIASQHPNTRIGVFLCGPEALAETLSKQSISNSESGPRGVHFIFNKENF
# [9] = target: NADPH oxidase 4 (Homo sapiens) (UniProt Q9NPH5); test: NOX4-dependent H2O2 signal modulators, primary screen, NOX inhibitor project, cell-based, HEK293-NOX4, tetracycline-induced, Amplex Red fluorescence (AID 1160); details: 45 min, higher = more signal, called active from +8 up or from −8 down
# Chain of NADPH oxidase 4 (Homo sapiens) (Q9NPH5 whole entry, looked up): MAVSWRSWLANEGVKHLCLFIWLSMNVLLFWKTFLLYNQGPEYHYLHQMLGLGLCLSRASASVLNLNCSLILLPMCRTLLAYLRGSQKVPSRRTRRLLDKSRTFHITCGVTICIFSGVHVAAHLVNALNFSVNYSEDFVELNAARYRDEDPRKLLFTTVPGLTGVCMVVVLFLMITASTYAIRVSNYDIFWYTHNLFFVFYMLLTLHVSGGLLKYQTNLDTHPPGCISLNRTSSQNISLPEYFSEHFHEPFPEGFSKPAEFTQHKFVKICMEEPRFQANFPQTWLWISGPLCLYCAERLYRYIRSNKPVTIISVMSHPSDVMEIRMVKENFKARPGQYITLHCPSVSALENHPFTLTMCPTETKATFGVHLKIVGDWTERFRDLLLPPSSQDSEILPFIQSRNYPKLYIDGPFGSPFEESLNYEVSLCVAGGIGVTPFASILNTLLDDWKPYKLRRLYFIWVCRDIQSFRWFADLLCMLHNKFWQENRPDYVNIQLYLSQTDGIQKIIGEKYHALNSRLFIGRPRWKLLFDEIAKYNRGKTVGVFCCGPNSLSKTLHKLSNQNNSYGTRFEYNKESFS
# [10] = target: NADPH oxidase 5 (Homo sapiens) (UniProt Q96PH1); test: NOX5-dependent H2O2 signal modulators, primary screen, NOX inhibitor project, cell-based, HEK293-NOX5, Amplex Red fluorescence (AID 1161); details: HEK293-NOX5, ionomycin, 45 min, higher = more signal
# Chain of NADPH oxidase 5 (Homo sapiens) (Q96PH1 whole entry, looked up): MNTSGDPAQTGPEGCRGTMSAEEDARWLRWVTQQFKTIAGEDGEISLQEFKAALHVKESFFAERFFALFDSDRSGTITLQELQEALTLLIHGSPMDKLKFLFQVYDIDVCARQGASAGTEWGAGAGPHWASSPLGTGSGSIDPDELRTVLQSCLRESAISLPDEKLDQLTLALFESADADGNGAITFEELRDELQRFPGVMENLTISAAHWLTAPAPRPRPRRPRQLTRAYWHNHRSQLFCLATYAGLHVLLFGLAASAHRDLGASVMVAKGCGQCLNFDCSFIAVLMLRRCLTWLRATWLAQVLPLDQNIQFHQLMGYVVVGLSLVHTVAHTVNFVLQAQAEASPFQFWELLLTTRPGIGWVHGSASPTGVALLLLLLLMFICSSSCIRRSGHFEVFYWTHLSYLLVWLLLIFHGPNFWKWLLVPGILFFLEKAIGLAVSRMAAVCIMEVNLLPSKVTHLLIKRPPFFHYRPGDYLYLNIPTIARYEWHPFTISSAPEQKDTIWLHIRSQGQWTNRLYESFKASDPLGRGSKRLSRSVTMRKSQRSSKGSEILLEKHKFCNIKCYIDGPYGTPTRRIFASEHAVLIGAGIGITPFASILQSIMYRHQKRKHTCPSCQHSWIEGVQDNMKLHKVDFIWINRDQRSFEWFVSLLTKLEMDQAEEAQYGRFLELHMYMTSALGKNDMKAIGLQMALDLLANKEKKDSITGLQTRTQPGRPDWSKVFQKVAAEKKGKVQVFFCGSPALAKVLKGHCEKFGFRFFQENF
Structure (SMILES),z-score [1],composite z-score [2],z-score [3],z-score [4],z-score [5],z-score [6],z-score [7],z-score [8],z-score [9],z-score [10]
COC(=O)c1ccc(OC)c(/C=C\CC(OC(=O)c2ccncc2)c2ccccc2)c1 (stereo not given),2.32 (inactive),-0.206,20.4 (active),3.1 (inactive),0.543 (inactive),-1.02 (inactive),1.93,-0.552 (inactive),0.529 (inactive),-0.408
C[C@]1(C(=O)NCC(F)(F)F)c2ccccc2C(=O)N(Cc2cc(C(F)(F)F)cc(C(F)(F)F)c2)[C@H]1c1ccc(CO)cc1,1.17 (inactive),0.0774,3.54 (inactive),-0.0979 (inactive),-0.29 (inactive),-0.16 (inactive),0.361,-0.905 (inactive),0.565 (inactive),0.648
COC(=O)[C@@]1(Cc2ccccc2)[C@H]2c3cc(C(=O)N(C)C)n(CCF)c3C[C@H]2CN1C(=O)c1ccccc1,-0.81 (inactive),0.873,1.54 (inactive),0.322 (inactive),0.484 (inactive),0.544 (inactive),-0.546,0.148 (inactive),-1.73 (inactive),-1.89
COc1ccc([Si](C)(C)[C@H]2[C@H](CC(=O)N(CCO)Cc3ccccc3)O[C@@]3(C(=O)N(c4ccccc4)c4ccccc43)[C@@H]2C)cc1,-0.79 (inactive),-0.0603,26.5 (active),12.9 (active),0.495 (inactive),2.04 (inactive),0.297,-0.0743 (inactive),0.689 (inactive),-1.65
C=CCOC(=O)[C@@H]1[C@H]2C(=O)O[C@H](c3ccccc3)[C@H](c3ccccc3)N2[C@H](c2ccc(OCCOC(=O)[C@H]3C[C@H]4C(=O)N[C@@H](CCCCN(C)C)C(=O)N4[C@H]3c3cccc(OCCO)c3)cc2)[C@@]12C(=O)Nc1ccccc12,0.171 (inactive),0.464,0.323 (inactive),0.0285 (inactive),-0.703 (inactive),0.0555 (inactive),-0.547,0.209 (inactive),-0.186 (inactive),-0.538
C[N+](C)(C)CCCC[C@@H]1NC(=O)[C@H]2C[C@@H](C(=O)NCCCCCN)[C@@H](c3ccc(O)cc3)N2C1=O,0.108 (inactive),0.14,0.105 (inactive),0.0643 (inactive),-3.73 (inactive),-0.0429 (inactive),-0.0286,0.081 (inactive),-0.0444 (inactive),0.204
C=CCOC(=O)[C@H]1[C@@H]2C(=O)O[C@@H](c3ccccc3)[C@@H](c3ccccc3)N2[C@@H](c2ccc(OCCOC(=O)[C@@H]3C[C@@H]4C(=O)N[C@@H](Cc5ccccc5)C(=O)N4[C@@H]3c3ccc(O)cc3)cc2)[C@]12C(=O)Nc1ccc(I)cc12,-0.402 (inactive),0.861,4.04 (inactive),2.18 (inactive),2.04 (inactive),1.38 (inactive),-0.674,0.972 (inactive),-1.15 (inactive),0.885
Cc1ccc(S[C@]2(C(=O)NCC(C)C)CC(=O)N(C(C)C)[C@@H]2c2ccc(CO)cc2I)cc1,0.746 (inactive),0.245,4.28 (inactive),0.965 (inactive),0.504 (inactive),0.279 (inactive),0.363,2.02 (inactive),-0.511 (inactive),1.9
CC[C@@H](O[Si](C#C[Si](C(C)C)(C(C)C)C(C)C)(C(C)C)C(C)C)c1cn([C@H](CO)Cc2ccccc2)nn1,0.922 (inactive),-0.0094,0.355 (inactive),0.49 (inactive),-0.68 (inactive),0.0878 (inactive),-0.116,-0.69 (inactive),0.408 (inactive),-0.133
Cc1ccc(S(=O)(=O)N2[C@@H](c3ccccc3)C(C(=O)O)=C[C@H]2C(C)(C)C)cc1,-0.576 (inactive),-0.0318,0.386 (inactive),0.0156 (inactive),0.136 (inactive),0.61 (inactive),-0.222,0.384 (inactive),-0.539 (inactive),-0.36
C=CCNC(=O)[C@@H]1[C@H]2C(=O)O[C@H](c3ccccc3)[C@H](c3ccccc3)N2[C@H](c2ccc(O)cc2)[C@@]12C(=O)Nc1ccc(C#CC3=CCCCC3)cc12,-0.396 (inactive),1.56,1.71 (inactive),0.959 (inactive),-0.587 (inactive),1.08 (inactive),-0.424,1.51 (inactive),0.391 (inactive),0.578
[N-]=[N+]=NCc1ccccc1C[C@@]1(C(=O)NCCN2CCOCC2)N=C(c2ccc(OCCCO)cc2)O[C@@H]1c1ccccc1,-1.58 (inactive),0.546,25.3 (active),11.7 (active),1.44 (inactive),1.65 (inactive),-0.28,-1.48 (inactive),0.731 (inactive),1.27
O=C1C2C=CC(C(O)c3ccccn3)N(Nc3ccc([N+](=O)[O-])cc3)C2C(=O)N1c1ccccc1 (stereo not given),-1.5 (inactive),0.0768,4.59 (inactive),1.04 (inactive),0.809 (inactive),0.509 (inactive),-0.967,-0.261 (inactive),-1.7 (inactive),-1.62
O=C1c2ccccc2[C@](Cc2ccccc2I)(C(=O)NCCN2CCOCC2)[C@H](c2ccc(CO)cc2)N1Cc1ccccc1C(F)(F)F,-2.6 (inactive),0.284,7.91 (inactive),1.13 (inactive),1.59 (inactive),0.65 (inactive),0.401,-1.06 (inactive),0.814 (inactive),1.15
CC(C)(C)OC(=O)CC[C@]1(C(=O)N2CCOCC2)COC(c2ccc(OCCCO)cc2)=N1,1.54 (inactive),0.0429,20.8 (active),4.54 (inactive),0.384 (inactive),1.18 (inactive),0.359,-1.16 (inactive),0.324 (inactive),-1.06
O=C1O[C@@H](c2ccccc2)[C@@H](c2ccccc2)N2[C@@H](c3ccccc3OCCO)[C@]3(C(=O)Nc4ccc(C#CC5(O)CCCCCC5)cc43)[C@@H](C(=O)N3CCCCCCC3)[C@H]12,0.177 (inactive),3.07,1.14 (inactive),-0.256 (inactive),0.786 (inactive),-1.64 (inactive),1.76,-0.21 (inactive),-0.596 (inactive),0.147
O=C1C2C=CC(C(O)C(c3ccccc3)c3ccccc3)N(Nc3ccccc3F)C2C(=O)N1c1ccccc1 (stereo not given),-1.6 (inactive),0.235,2.23 (inactive),1.25 (inactive),0.663 (inactive),0.852 (inactive),-0.799,-1.34 (inactive),-2.28 (inactive),-1.87
COC(=O)[C@@]1(Cc2ccc(F)cc2)[C@H]2c3cc(C(=O)N4CCCC4)n(CCc4c[nH]c5cc(F)ccc45)c3C[C@H]2CN1C(=O)c1ccccc1,-1.22 (inactive),0.429,1.76 (inactive),0.456 (inactive),1.86 (inactive),0.984 (inactive),0.593,0.361 (inactive),1.9 (inactive),2.01
COC(=O)[C@H](Cc1ccccc1)N1CC(C)(OC)O[C@@H](Cc2ccccc2)[C@H]1/C=C/C1CC1 (stereo not given in full),0.286 (inactive),-0.147,1.92 (inactive),0.0937 (inactive),-0.774 (inactive),0.281 (inactive),-0.105,-4.36 (inactive),-0.147 (inactive),-0.141
COc1cccc(C)c1NC(=O)O[C@H]1[C@H](OC(=O)Nc2ccccc2)[C@@H](OC(=O)Nc2ccccc2)[C@@H](OC)O[C@@H]1CO,-0.818 (inactive),0.26,3.02 (inactive),0.121 (inactive),0.376 (inactive),0.421 (inactive),0.249,-7.01 (inactive),-1.26 (inactive),-2.29
C=CCC(OC(C)=O)[C@@H]1[C@@H](N(Cc2cccc3ccccc23)C(=O)c2ccc(C)cc2)c2cc(OCCCO)ccc2N1C(=O)Cc1ccc2ccccc2c1 (stereo not given in full),2.62 (inactive),0.167,0.483 (inactive),-0.407 (inactive),-0.419 (inactive),-1.2 (inactive),2.14,-2.56 (inactive),1.08 (inactive),2.41
COCCCNC(=O)[C@@]1(Cc2ccccc2I)c2ccccc2C(=O)N(Cc2ccccc2C(F)(F)F)[C@H]1c1ccc(CO)cc1,-0.506 (inactive),-0.142,3.42 (inactive),1.31 (inactive),2.09 (inactive),0.866 (inactive),-0.55,0.227 (inactive),-1.01 (inactive),-1.42
CC1CC/C=C\[C@H]2OC34C=CCN(CCN5CCOCC5)C(=O)[C@H]3N(C(CO)C(C)C)C(=O)[C@@H]4C2C(=O)O1 (stereo not given in full),-0.481 (inactive),-0.247,1.94 (inactive),-0.184 (inactive),0.927 (inactive),0.233 (inactive),-0.69,1.13 (inactive),-0.728 (inactive),1.91
COC(=O)[C@]1(Cc2ccccc2N=[N+]=[N-])N=C(c2ccc(OCCCO)cc2)O[C@@H]1c1ccccc1CN=[N+]=[N-],-1.01 (inactive),-0.0012,22.2 (active),9.37 (active),-0.732 (inactive),2.26 (inactive),0.76,-2.97 (inactive),0.167 (inactive),-2.43
C=CCNC(=O)[C@H]1[C@@H]2C(=O)O[C@@H](c3ccccc3)[C@@H](c3ccccc3)N2[C@@H](c2ccc(OCCO)cc2)[C@]12C(=O)Nc1ccc(C#Cc3ccc(OC)cc3)cc12,-0.0405 (inactive),-0.248,3.42 (inactive),2.19 (inactive),0.866 (inactive),1.4 (inactive),-0.0157,0.87 (inactive),0.34 (inactive),1.43
